# Source: PubChem BioAssay (NCI)
# This is part of a sample that, as a whole, favours compounds with a hit. Of some 83,000 tested, about 20% had one in any assay.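 96-well plates, one dose, 48 hours. Percent growth reported; active if below 10.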 A number with no mark means an inactive call. The source made the active and inactive calls.
# How the values were obtained:
# Assay in all cases: NCI-60 one-dose screen, 48 h (100 = growth as untreated, 0 = no growth, -100 = all killed)
# Conditions in all cases: 10 µM unless noted
# [1] = tested on: DU-145 prostate
# [2] = tested on: K-562 leukemia
# [3] = tested on: MALME-3M melanoma
# [4] = tested on: MDA-MB-231 breast
# [5] = tested on: RXF 393 renal
# [6] = tested on: SF-268 CNS
# [7] = tested on: SF-295 CNS
# [8] = tested on: SF-539 CNS
# [9] = tested on: UACC-257 melanoma
# [10] = tested on: M14 melanoma
SMILES,growth [1],growth [2],growth [3],growth [4],growth [5],growth [6],growth [7],growth [8],growth [9],growth [10]
CN1CCN(Cc2ccc3c(NNC(=O)c4ccccc4)nc4cc(F)ccc4n23)CC1,27.1%,13.6%,23.5%,43.2%,39%,19.9%,16.2%,10.8%,11.8%,3.61% (active)
O=C(NCCCCNC(=O)OCc1ccc2c(Cl)cc(Cl)c(O)c2n1)OCc1ccc2c(Cl)cc(Cl)c(O)c2n1,1.77% (active),11.6%,43%,25.1%,27%,31.3%,22.8%,-13.7% (active),23.8%,12.4%
CNC(=O)c1cc(Oc2ccc3c(c2)sc2nc(-c4cc(OC)c(OC)c(OC)c4)cn23)ccn1,75.2%,29.3%,-8.33% (active),33.8%,63.2%,72%,51%,62.8%,49.7%,52%
N#CC1=C(N)Oc2c(sc3c(Br)cccc23)C1c1ccc(F)cc1 (stereo not given),24.1%,9.02% (active),49.4%,16.9%,-2.88% (active),25.5%,5.32% (active),-27.1% (active),74.1%,9.58% (active)
CN1CCN(c2ccc(C(=O)Nc3cccc(C#Cc4cccc5[nH]nc(N)c45)c3)cc2C(F)(F)F)CC1,-20.3% (active),-36.9% (active),-66.3% (active),-72.2% (active),-25.4% (active),-1.07% (active),-58.5% (active),-82.7% (active),-67.1% (active),-69.5% (active)
COc1ccc(C(=O)Nc2cccc(C3CC(=O)c4c(cc(OC)c(OC)c4OC)O3)c2)cc1 (stereo not given),2.98% (active),7.66% (active),31.4%,41.9%,-8.37% (active),46.6%,9.55% (active),-29.7% (active),46.2%,-23.9% (active)
CC(O)c1cnc(/C=C2\SC(=S)N(Cc3ccccc3)C2=O)s1 (stereo not given),53.2%,18%,90.8%,84.9%,73.6%,84.3%,102%,91.9%,72.8%,66.5%
COc1ccc2nc3ccc(OC)cc3c(SCCCN)c2c1,19.8%,-33.6% (active),95%,102%,49.1%,94.1%,95.9%,108%,105%,81%
CC(C)=NNc1ccccn1,48.4%,59.2%,48.5%,36.4%,69.8%,43.7%,67.6%,43.5%,11.9%,35.8%
Cc1ccc(-c2nc3nc(-c4ccccc4)nc(N4CCNCC4)c3o2)cc1,-86.8% (active),-71% (active),-80.4% (active),-79.3% (active),-81.2% (active),-67.2% (active),-83.2% (active),-93.4% (active),-89.2% (active),-84.7% (active)
Cc1ccc(-c2nn(-c3ccccc3)cc2C=C2C(=O)ON=C2C(C)C)cc1,88.1%,34.2%,85.2%,97.3%,89.9%,94.8%,96.8%,83.6%,96.4%,65.8%
COc1cc(C(=O)n2nc(N3CCN(C)CC3)c3cc(N)ccc32)cc(OC)c1OC,22.5%,10.4%,65.3%,50.3%,-13.3% (active),47.2%,4.42% (active),-14.1% (active),85.3%,2.63% (active)
COc1ccc2c(c1)c(-c1noc(C(=O)c3cn(C)c4ccc(Br)cc34)n1)cn2C,113%,88%,93.9%,103%,114%,99.2%,117%,101%,92.7%,97%
O=C1COCCN1c1ccc(Nc2nc(Cl)nc(OCc3cn(Cc4ccccc4)nn3)n2)cc1,90.5%,33.2%,96.1%,95.4%,90.7%,80.9%,102%,98.2%,84.4%,76.1%
O=C(CCc1nnc(Cn2cnc3nc[nH]c3c2=O)o1)c1nc2ncccc2[nH]1,108%,99.7%,97.5%,94.7%,102%,96.1%,101%,95%,105%,96.5%
O=[N+]([O-])c1ccc(S(=O)(=O)N2CCN(C3=NS(=O)(=O)c4ccccc4N3c3ccccc3)CC2)cc1,117%,84.9%,106%,99.2%,91.7%,101%,91.2%,103%,101%,113%
Cc1cccnc1NC(=S)Nc1ncccc1C,113%,65.3%,113%,112%,92.3%,108%,81.2%,107%,116%,102%
COP(=O)(OC)C(C)(C)CC(=O)CC(C#N)(C#N)C(C#N)C#N,113%,91.1%,96.8%,100%,97.8%,98%,101%,102%,103%,96.2%
Brc1ccc(-n2cc(-c3nn[nH]n3)c(-c3cccs3)n2)cc1,107%,100%,93.7%,88.1%,105%,100%,95.3%,96%,96.1%,95.9%
COc1ccc(-c2nc3c(c(-c4ccccc4)nn3-c3ccccc3)c(-c3ccc(N4CCN(C)CC4)cc3)c2C#N)cc1,92.9%,8.47% (active),94.6%,97.9%,76%,105%,107%,95.7%,95.5%,104%
COc1cc(-n2cc(-c3cc(O)c(C/C=C(\C)CCC=C(C)C)c(O)c3)nn2)cc2c1O[C@]1(C)CC[C@@H](O)C(C)(C)[C@H]1C2,30.6%,3.36% (active),-0.848% (active),-30.7% (active),-60.6% (active),20.9%,-53% (active),-40.4% (active),27.4%,-17.5% (active)
Nc1nc(=S)c2ncn(C3OC(COP(=O)(O)O)C(O)C3O)c2[nH]1 (stereo not given),22.6%,13.7%,39.7%,38.7%,13.9%,28.2%,19.9%,26.2%,36.7%,14.6%
CC(C)c1ccc(COCc2cc(CN3CCCC3)c(O)c3ncccc23)cc1,18.6%,3.96% (active),8.44% (active),8.36% (active),3.03% (active),8.66% (active),4.84% (active),-22.1% (active),-12.8% (active),-6.21% (active)
C=C1CC[C@@H]2[C@](C)(COC(C)=O)[C@H](OC(C)=O)CC[C@@]2(C)[C@@H]1CC(Sc1ccccc1)C1=CCOC1=O (stereo not given in full),16.4%,3.95% (active),16.8%,7.4% (active),5.01% (active),11.6%,65.9%,-43.6% (active),29.4%,-4.19% (active)
COC(=O)c1cc(-c2ccccc2)[nH]c1N/N=C/c1c(Cl)cccc1Cl,-5.4% (active),-21.8% (active),-15.2% (active),10.5%,-18.7% (active),33.1%,-59.5% (active),-33.3% (active),51%,-12.3% (active)
CN(Cc1ccc(C(F)(F)F)cc1)CC(O)C(=O)Nc1ccc(Cl)cc1 (stereo not given),-51.4% (active),-36% (active),12.8%,26%,12.9%,31.9%,-69.5% (active),21.9%,1.78% (active),-49.8% (active)
COC(=O)c1n[nH]c2ccc3nc(-c4cn[nH]c4C(F)(F)F)c4c(c3c12)CCCC4,49.1%,72.9%,28.9%,38.6%,37.9%,54.8%,48.7%,27.4%,28.9%,11%
